# Laboratory results: PubChem BioAssay AID720506 (National Center for Advancing Translational Sciences (NCATS), 2013)
# The whole screen tested about 2,300 compounds, of which about 95 (4%) were called active. Another 17% or so got no clear call; they are omitted. The call rests on the fitted dose curve; in most records, active means well fitted activation curve with a large enough effect; inconclusive means small, poorly fitted or top-dose-only effect; inactive means flat fitted curve, though single readings scatter. What follows is part of a selection rich in actives, with near analogues and random picks from the rest.
# Target: D(3) dopamine receptor (Homo sapiens) (UniProt P35462)
# Sequence (P35462 whole entry, looked up): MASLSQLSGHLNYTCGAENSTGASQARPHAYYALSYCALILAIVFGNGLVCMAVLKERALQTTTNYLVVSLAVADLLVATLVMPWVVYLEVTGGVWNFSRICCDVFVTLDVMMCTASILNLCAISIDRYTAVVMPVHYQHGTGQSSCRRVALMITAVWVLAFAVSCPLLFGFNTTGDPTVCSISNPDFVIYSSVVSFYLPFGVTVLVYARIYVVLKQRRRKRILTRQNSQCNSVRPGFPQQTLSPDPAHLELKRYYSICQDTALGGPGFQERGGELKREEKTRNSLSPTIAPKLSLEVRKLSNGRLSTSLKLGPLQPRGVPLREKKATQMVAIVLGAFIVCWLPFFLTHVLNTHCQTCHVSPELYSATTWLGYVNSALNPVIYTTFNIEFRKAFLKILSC
# Assay: qHTS of D3 Dopamine Receptor Agonist: D3 Dopamine Receptor B-arrestin Agonist Confirmatory Assay; further: nearly all actives have a fitted effect of over 70% in size;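 on activation: 100% = dopamine control response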
# Settings: DiscoveRx D3 beta-arrestin cells, luminescence, 90 min; series mostly up to 76.9 µM; activation: at the top concentration
# Source text: D3 DARs represent a very important target for the treatment of several neuropsychiatric disorders. Indeed, one of the most promising therapeutic applications for the D3 DAR is in the area of addiction and related disorders. […] These findings have been observed with a number of addictive substances including cocaine, amphetamine, nicotine, and alcohol. […] Increased D3 DAR activity can thus lead to neuroprotective and neurorestorative actions in the CNS. […] This assay is used to confirm the activity of the identified D3 dopamine receptor agonist. Activation is the desired outcome for this assay. NIH Molecular Libraries Probe Production Centers Network [MLPCN] NIH Chemical Genomics Center [NCGC] MLPCN Grant: NS064831 Assay Submitter (PI): David Sibley
# Freshly passaged DiscoveRx D3 cells are plated in 1536 well white, solid bottom plates at a density of 1500 cells/well in 3microl of complete media. After an overnight incubation at 37 degrees C in 5% CO2, cells are loaded with 23nl of test compound from the compound library (as well as dopamine controls) using a 1536 pintool and incubated at 37 degrees C for 90 minutes. Two microliters of DiscoveRx reagent is then added to all cells, and they are incubated for an additional 30 - 60 minutes at room temperature. Following incubation, luminescence is measured on a ViewLux CCD-based luminometer reader using a 20 sec exposure time.
# Potency means the concentration at half of the fitted maximal effect.
SMILES,activation,Potency
Cc1c(CN2CC[C@@H](N3CCN(c4ccccn4)CC3)[C@H](O)C2)[nH]c2ccc(F)cc12,–,28.2 µM (active)
CNC(=O)NC(=O)C(C)N1CCN(C/C=C/c2ccccc2)CC1 (configuration not stated),8.09% (inactive),–
CN1CCN(S(=O)(=O)c2cccc(C(=O)Nc3sccc3C#N)c2)CC1,6.9% (inactive),–
O=C1C=C(c2cccc(Br)c2)C[C@@H](c2ccc(F)cc2)C1,-9.8% (inactive),–
O=C(Nc1cccnc1Cl)c1cc(-c2cccc(Cl)c2)on1,-7.51% (inactive),–
O=C(CC1NCCc2ccccc21)Nc1cccc(Cl)c1 (configuration not stated),-14.9% (inactive),–
O=C(CCn1c(=O)[nH]c2ccccc2c1=O)NCCCN1CCN(c2cccc(Cl)c2)CC1,3.76% (inactive),–
O=C(CCN1CCN(c2ccccc2)CC1)NNC(=S)Nc1ccccc1,1.55% (inactive),–
O=C1c2ccccc2S(=O)(=O)N1CC(O)Cn1c2ccccc2c2ccccc21 (configuration not stated),7.56% (inactive),–
O=C(CN1CCN(c2ccccn2)CC1)NC1CCCCC1,1.52% (inactive),–
COc1ccc(N2CCN(Cc3cc(=O)oc4ccc5ccccc5c34)CC2)cc1,-2.9% (inactive),–
CC[C@H](C)C(=O)N[C@H]1CCCN1C(=O)/C=C/c1ccccc1,-7.23% (inactive),–
CCCN1CC=C2C(C#N)=C(N)C(C#N)(C#N)C(c3cc(OC)ccc3OC)C2C1 (configuration not stated),-11.6% (inactive),–
O=C(C1CC(=O)N(c2ccc(F)cc2)C1)N1CCN(c2ccccc2)CC1 (configuration not stated),-1.88% (inactive),–
Cc1cc(C)n2nc(C(=O)N3CCN(Cc4ccc5c(c4)OCO5)CC3)nc2n1,3% (inactive),–
CC1(C)CC(=O)C=C(c2ccc3ncccc3c2)C1,-3.23% (inactive),–
CCn1cc(C(=O)N2CCN(Cc3ccc4c(c3)OCO4)CC2)c2cc(OC)c(OC)cc2c1=O,8.46% (inactive),–
O=C(NC1CCCCC1)c1ccc2c(=O)n(CC3CCCO3)c(=O)[nH]c2c1 (configuration not stated),5.22% (inactive),–
CS/C(=C\C(=O)c1ccco1)Nc1ccccc1Cl,-7.46% (inactive),–
CCN(CCCNC(=O)c1ccc2c(c1)NC(=O)CN2C)c1cccc(C)c1,9.36% (inactive),–
Cc1ccccc1N1CCN(CCCOc2ccc3c(C)cc(=O)oc3c2)CC1,20% (inactive),–
Cc1ccc(S(=O)(=O)N2CC(O)C[C@H]2C(=O)OCC(=O)Nc2ccc(N3CCOCC3)cc2)cc1C (some centres not stated),-0.304% (inactive),–
CCCCC(=O)NNC(=S)NC(=O)C(c1ccccc1)c1ccccc1,-17.9% (inactive),–

SMILES,activation,Potency
NS(=O)(=O)c1ccc(CCNS(=O)(=O)c2cccc3cccnc23)cc1,-7.06% (inactive),–
Cc1cnc(C(=O)N2CCCC(N3CCN(c4ccccc4F)CC3)C2)cn1 (configuration not stated),4.86% (inactive),–
O=C(OCc1nc2ccccc2[nH]1)C1CCCCC1,-2.95% (inactive),–
CCn1c(=O)cc(OCC(=O)NCCCN2CCN(c3cccc(Cl)c3)CC2)c2ccccc21,-0.221% (inactive),–
Cc1cccc(OCC(=O)NCC(=O)N/N=C/c2ccc(N(C)C)cc2)c1,-8.89% (inactive),–
Cc1ccccc1Nc1nc(N)nc(CN2CCN(c3ccccn3)CC2)n1,-7.76% (inactive),–
OCC[C@H]1C[C@H](O)[C@@H](O)[C@]2(Cc3ccccc3CO2)O1,-5.36% (inactive),–
CC(=O)Nc1ccc(OCC(O)CN2CCN(c3ccccc3Cl)CC2)cc1 (configuration not stated),-5.41% (inactive),–
O=S(=O)(c1ccc(F)cc1)N1CC=C(c2ccccc2)CC1,13.2% (inactive),–
O=C(c1ccc2c(c1)OCCO2)C1CCN(S(=O)(=O)c2cccc(F)c2)CC1,-8.28% (inactive),–
CS(=O)(=O)N1CCC(C(=O)N2CCN(c3ccccc3)CC2)CC1,11.2% (inactive),–
O=C(CCCn1c(=O)[nH]c2cc(Cl)ccc2c1=O)NCCN1CCN(c2ccccc2)CC1,-3.42% (inactive),–
CC(CCc1ccccc1)NCC(O)c1cccc([N+](=O)[O-])c1 (configuration not stated),-0.828% (inactive),–
CC(C)(C)n1ncc2c(=O)n(Cc3c(Cl)cccc3Br)cnc21,7.37% (inactive),–
O=C(NC(=O)c1ccccc1)Nc1ccccc1O,-12.9% (inactive),–
CC(CCc1ccc(O)cc1)NCc1ccc(Cl)cc1Cl (configuration not stated),–,1.78 µM (active)
O=C(CN1CCN(c2ncccn2)CC1)Nc1ccccc1C(F)(F)F,7.45% (inactive),–
NS(=O)(=O)c1ccc(CCNC(=O)NC2CCCCC2)cc1,-9.36% (inactive),–
COc1ccc([C@H]2CC(=O)C=C(c3ccc(OC(F)(F)F)cc3)C2)cc1OC,-7.65% (inactive),–
COc1ccc(C2NC(=O)C(=O)/C2=C(\O)c2ccc(Cl)cc2)cc1OC (configuration not stated),-9.76% (inactive),–
CC(=O)OC(C)C[N+](C)(C)C (configuration not stated),-10% (inactive),–
COC(c1ccccc1)c1nnc(CCC(=O)N2CCN(CCOc3ccccc3)CC2)o1 (configuration not stated),–,2.82 µM (active)
Cc1n[nH]c(C)c1S(=O)(=O)N1CCCC(C(=O)NCC2COc3ccccc3O2)C1 (configuration not stated),5.77% (inactive),–

SMILES,activation,Potency
CC(=C1C(=O)c2ccccc2C1=O)N1CCN(c2ccccn2)CC1,7.68% (inactive),–
[O-][N+]12CCCCC1CCCC2CO (configuration not stated),-6.66% (inactive),–
O=C(Cc1csc(Nc2nc(=S)[nH]c3ccccc23)n1)NCCCN1CCN(c2cccc(Cl)c2)CC1,-8.61% (inactive),–
COc1ccc(CC(NC(C)=O)C(=O)N2CCN(C(=O)Nc3cccc(Cl)c3)CC2)cc1OC (configuration not stated),-10.7% (inactive),–
O=C(CN1CCN(S(=O)(=O)c2cc(Cl)ccc2Cl)CC1)c1ccc(O)c(O)c1,–,35.5 µM (active)
Cc1ccc(O)c(-c2cc(C(=O)Nc3c(C)n(C)n(-c4ccccc4)c3=O)[nH]n2)c1,0.15% (inactive),–
Nc1nonc1-n1nnc(C(=O)N/N=C/c2ccc(Cl)cc2)c1-c1ccc2c(c1)OCO2,0.0552% (inactive),–
COc1ccc([C@H]2CC(=O)C=C(c3ccc(CO)cc3)C2)cc1,-2.54% (inactive),–
COc1cccc(NC(=O)C2CCCN(c3ncnc4c3nc3n4CCCCC3)C2)c1 (configuration not stated),-5.52% (inactive),–
O=C(O[C@H]1[C@H](Cc2ccccc2)NS(=O)(=O)[C@H]2C[C@@H]3C=C[C@]12O3)c1ccc([N+](=O)[O-])cc1,-6.96% (inactive),–
O=c1oc(-c2ccccc2NS(=O)(=O)c2ccc(Cl)cc2)nc2ccccc12,-0.248% (inactive),–
Cn1c(C(=O)NCCCN2CCN(c3cccc(Cl)c3)CC2)cc2c(=O)n(C)c3ccccc3c21,-22% (inactive),–
CCOC(=O)[C@H]1[C@H]2COc3ccc(C)cc3[C@@H]2N2C(=O)CN(Cc3ccc(F)cc3)C(=O)[C@@]12C,-4.45% (inactive),–
CN(C)CCOC(=O)C(c1ccccc1)C1(O)CCCC1 (configuration not stated),-3.48% (inactive),–
COc1cc(OC)c2ccc(=O)oc2c1C(CCN1CCN(c2ccccc2)CC1)c1ccc2c(c1)OCO2 (configuration not stated),25.2% (inactive),–
CC(=O)C[C@@H](O)CC(=O)[C@H]1OC(=O)CCCCCCc2ccccc21,-0.58% (inactive),–
O=C(Nc1ccc(F)cc1F)N1CCCN(CCOc2ccccc2)CC1,-3.15% (inactive),–
O=C(c1c(Cl)cccc1Cl)N1CCN(c2cccc3[nH]ccc23)CC1,15% (inactive),–
CCCN(CC(=O)Nc1ccccc1C)C(=O)c1ccc2[nH]c3c(c2c1)CC(C)CC3 (configuration not stated),-0.304% (inactive),–
CN1CCC(CN)(N2CCN(c3ccccc3)CC2)CC1,8.81% (inactive),–
Cc1cc(C)c(/C=C2\C(=O)Nc3ccccc32)[nH]1,-20.8% (inactive),–
